Compounds with a hit are over-represented: about 7.5% of the library has one in this group of screens.
Rab9 promoter act: activates the Rab9 promoter; Huh7 Rab9 promoter-luciferase reporter, luminescence, 24 h; Potency, µM (top dose mostly 9.22 µM), actives largely listed as activators; 320,000 tested, 2.8% active; also: nearly all actives have a fitted effect of over 60% in size
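Huh7 cells stably carrying Rab9 promoter–luciferase reporter, plated 1500 cells/well, compound added after 2 h and incubated 24 h at 37 °C; luciferase luminescence then read after 10 min with detection reagent.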
Luc counter: Kinase-Glo luciferase inhibition (counter-screen). Q27757. Kinase-Glo luciferase, ATP luminescence, 8 min. Potency, µM (series often up to 38.3 µM), hits mostly inhibitors. 200,000 tested, 0.28% active; also: nearly all actives have a fitted effect of over 60% in size
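Recombinant Kinase-Glo luciferase, 10 uM ATP (linear range), luciferin; imidazole pH 7.2 / KCl / MgCl2 / Tween / BSA buffer; 8 min RT; luminescence.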
FLuc modulator: counter-screen for miR-21 project: firefly luciferase inhibitors or activators; P08659; 360,000 tested, 6.9% active; Potency, µM (highest dose often 57.5 µM), most hits filed as inhibitors; purified FLuc, Km substrates, luminescence inhibition; also: nearly all actives have a fitted effect of over 55% in size
Target sequence (P08659 whole entry, looked up): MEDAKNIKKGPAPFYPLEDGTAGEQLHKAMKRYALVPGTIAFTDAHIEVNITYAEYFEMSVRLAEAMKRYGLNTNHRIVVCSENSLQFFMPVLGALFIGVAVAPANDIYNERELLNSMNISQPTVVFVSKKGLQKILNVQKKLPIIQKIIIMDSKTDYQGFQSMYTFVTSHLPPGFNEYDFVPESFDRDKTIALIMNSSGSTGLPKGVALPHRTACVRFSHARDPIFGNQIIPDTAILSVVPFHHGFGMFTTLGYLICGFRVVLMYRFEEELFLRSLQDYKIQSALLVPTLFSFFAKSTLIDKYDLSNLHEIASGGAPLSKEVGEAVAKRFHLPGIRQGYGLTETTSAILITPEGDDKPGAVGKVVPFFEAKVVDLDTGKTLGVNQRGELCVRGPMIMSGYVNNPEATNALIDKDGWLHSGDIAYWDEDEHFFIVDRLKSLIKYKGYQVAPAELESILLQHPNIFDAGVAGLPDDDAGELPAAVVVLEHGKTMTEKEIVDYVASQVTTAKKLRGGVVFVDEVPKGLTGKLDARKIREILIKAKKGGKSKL
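Purified P. pyralis luciferase (10nM final) with 10uM D-luciferin and 10uM ATP (Km levels) in 50mM Tris acetate pH 7.5, 10mM Mg acetate, 0.01% Tween-20, 0.05% BSA; qHTS 6-point titration, ~60 µM downward; luminescence read.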
NPC1 promoter act: activators of NPC1 promoter; Huh7 NPC1 promoter luciferase reporter, 24 h; Potency, µM (series often up to 9.22 µM), most hits filed as activators; 320,000 tested, 2.4% active; AID 485313; also: nearly all actives have a fitted effect of over 60% in size
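In 1536-well qHTS, Huh7 cells harboring an NPC1 promoter–luciferase construct received compound for 24 h; activation was quantified by luminescence following luciferase reagent addition.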
SMN2 splice up: SMN2 splice variant enhancement; HEK293 SMN2-luciferase splicing reporter, luminescence, 30-36 h; Potency, µM (top dose mostly 46.1 µM), most hits filed as activators; 210,000 tested, 2.8% active; also: nearly all actives have a fitted effect of over 55% in size
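qHTS luciferase splicing reporter: luminescence rises when SMN2 exon 7 is included in transfected HEK293 cells. Compound exposure lasted 30-36 h at 37C, with 4.5 mM final sodium butyrate as control, followed by a ONE-Glo read.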
ELG1 genotox: inducers of genotoxicity in HEK293T ELG1-luciferase cells; 330,000 tested, 1.3% active; HEK293T ELG1-luciferase reporter, luminescence, 16 h; Potency, µM (titrated, usually from 46 µM), actives largely listed as activators; also: nearly all actives have a fitted effect of over 60% in size
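Cells (2,000/well) expressing the ELG1-luciferase fusion are dosed by pin tool and kept 16 hr at 37 °C, 5% CO2. Signal comes from ONE-Glo luciferase reagent after 30 min at room temperature.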
Of the large screens only hits and unclear results are named; the others gave an inactive call. Calls follow the shape of the dose curve; as a rule, active = well fitted curve in the direction sought with a large enough effect; inconclusive = small, poorly fitted or top-dose-only effect, or another doubt; inactive = no such curve, though single readings can be large; an effect the other way counts as inactive or inconclusive.

CSc1nc2ccc(NC(=O)c3ccccn3)cc2s1	Rab9 promoter act 0.4µM, FLuc modulator 0.43µM, NPC1 promoter act 0.45µM, ELG1 genotox 0.092µM (no result: Luc counter, SMN2 splice up)
Cc1ccc(C)c(Cn2c3ccccc3c3cnn(CC(=O)NCc4ccccc4)c(=O)c32)c1	none (no result: Rab9 promoter act, Luc counter, NPC1 promoter act, ELG1 genotox)
Nc1nc2ccc(NC(=O)c3ccco3)cc2s1	Rab9 promoter act inconclusive, FLuc modulator 15.1µM, NPC1 promoter act inconclusive, ELG1 genotox inconclusive (no result: Luc counter, SMN2 splice up)
O=C(/C=C/Sc1ccccc1)c1ccc(Cl)cc1	FLuc modulator 1.07µM, ELG1 genotox inconclusive
CN1N=C2c3ccccc3CCC2C1c1ccc(C(F)(F)F)cc1 (centres undefined)	FLuc modulator inconclusive (no result: Luc counter, SMN2 splice up)
COc1cc(/C=C2\C(=O)N(C)C(=S)N2C)ccc1O	none
COC(=O)c1ccc(N2NC(=O)/C(=C/c3ccc(-c4ccc(Cl)c(C(=O)O)c4)o3)C2=O)cc1	FLuc modulator 11µM
COc1cc(C2Nc3cccc4cccc(c34)N2)ccc1O	FLuc modulator 13µM, NPC1 promoter act inconclusive (no result: Luc counter, SMN2 splice up)
CCN(C(=O)COC(=O)c1c2c(nc3ccccc13)/C(=C/c1ccccc1)CC(C)C2)C1CCS(=O)(=O)C1 (centres undefined)	none
Cn1c(SCC(=O)Nc2cccnc2Cl)nnc1-c1ccco1	none (no result: Rab9 promoter act, Luc counter, FLuc modulator, NPC1 promoter act, SMN2 splice up)
CCOc1ccc(C(=O)Nc2cc(C)on2)cc1	Rab9 promoter act 1.4µM, FLuc modulator 3.4µM, NPC1 promoter act 1.1µM, SMN2 splice up 8.9µM, ELG1 genotox inconclusive
CN(Cc1cccc(Cl)c1Cl)C(=O)CCNC(=O)c1ccco1	none (no result: Rab9 promoter act, Luc counter, FLuc modulator, NPC1 promoter act, SMN2 splice up)
O=C1C(C2=NC(C(=O)O)C3C(=O)N(c4ccccc4)C(=O)C23)=C(O)c2ccccc21 (centres undefined)	Luc counter inconclusive, FLuc modulator 12µM
CSc1cccc(NC(=O)/C=C/c2ccc(Cl)cc2)c1	FLuc modulator 3.4µM, NPC1 promoter act inconclusive
COc1ccc(C(=O)N/N=C\c2ccoc2)cc1	FLuc modulator 19µM, NPC1 promoter act inconclusive, ELG1 genotox inconclusive (no result: Luc counter, SMN2 splice up)
Cc1ccc(C(=O)Nc2ncn[nH]2)cc1	FLuc modulator inconclusive (no result: Luc counter, SMN2 splice up)
COc1ccc(-c2noc(CCC(=O)Nc3ccc4c(c3)OCCO4)n2)cc1	FLuc modulator 16.9µM
Cc1ccc(-n2cc3c(c2-c2ccccc2Br)c(=O)n(C)c(=O)n3C)cc1N	none (no result: Rab9 promoter act, Luc counter, NPC1 promoter act, ELG1 genotox)
CC(=O)Nc1ccc(NC(=O)C(C)Sc2n[nH]c(=O)n2Cc2ccccc2)cc1 (centres undefined)	none (no result: Luc counter, SMN2 splice up)
CC1CCN(c2ccc(C(=O)NCCc3ccccc3)cn2)CC1	Rab9 promoter act inconclusive, FLuc modulator 24µM, NPC1 promoter act inconclusive, SMN2 splice up inconclusive
CC(C)(C)NC(=O)Nc1nnc(SCC(=O)NC2CCCCC2)s1	FLuc modulator 11µM (no result: Luc counter, SMN2 splice up)
Cc1cc(C(=O)Nc2nc3ccc(Cl)cc3s2)nn1C	Rab9 promoter act 0.631µM, FLuc modulator 2.13µM, NPC1 promoter act 1.41µM, ELG1 genotox inconclusive (no result: Luc counter, SMN2 splice up)
Cc1ccn2c(NC(=O)c3ccccc3)c(-c3cccs3)nc2c1	none
Cc1csc2nc(-c3cccc(NS(C)(=O)=O)c3)cn12	FLuc modulator 26.9µM (no result: Rab9 promoter act, Luc counter, NPC1 promoter act, SMN2 splice up, ELG1 genotox)
Brc1ccccc1/C=N/Nc1ccccn1	FLuc modulator inconclusive, SMN2 splice up inconclusive, ELG1 genotox inconclusive
CCS(=O)(=O)c1ncc(N(Cc2cccc(F)c2)Cc2ccco2)c(C(=O)Nc2ccccc2Cl)n1	none (no result: Rab9 promoter act, Luc counter, NPC1 promoter act, SMN2 splice up, ELG1 genotox)
CC(C)[C@H](NC(=O)c1cc2cc(Cl)ccc2n1C)C(=O)N[C@@H](C(=O)O)c1ccccc1	none (no result: Luc counter, SMN2 splice up)
Cc1ccc(S(=O)(=O)NC(=O)Nc2ccc(N(C)C)cc2)cc1	Rab9 promoter act inconclusive, FLuc modulator 24µM, ELG1 genotox inconclusive (no result: Luc counter, SMN2 splice up)
CCn1c(C)c(C)c2cc(C(=O)NCc3ccc(OC)cc3OC)ccc21	none (no result: Rab9 promoter act, Luc counter, NPC1 promoter act, SMN2 splice up, ELG1 genotox)
Cc1c(C(=O)NCc2ccccc2Br)oc2c1-c1[nH]ncc1CC2	none (no result: Rab9 promoter act, Luc counter, NPC1 promoter act, SMN2 splice up, ELG1 genotox)
COc1ccccc1/C=C/C(C)=O	none
CCCOc1ccccc1C(=O)Nc1ccc(-c2nc3ccc(C)cc3s2)cc1	FLuc modulator 4.8µM, SMN2 splice up 13µM (no result: Rab9 promoter act, Luc counter, NPC1 promoter act, ELG1 genotox)
COc1ccc(C(OCCN2CCC[C@@H](C(=O)O)C2)(c2ccc(OC)cc2)c2ccc(OC)cc2)cc1	none (no result: Rab9 promoter act, FLuc modulator, NPC1 promoter act, SMN2 splice up, ELG1 genotox)
